Laboratory results taken from PubChem BioAssay.
Values joined by “and” are separate entries in the source; they are usually repeats but may differ in a detail not shown here. Equal values may be shown once. Active and inactive are the calls of the source.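 The calls were made as follows, unless noted: active = inhibition at or above 50% relative to wild type and mutant plate controls; inactive = inhibition below 50%.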

Key:
[1] = inhibitors of TNFa-induced NFkB p65 translocation, primary screen, imaging, HUVEC, MLSMR starter and 10KST1 sets (AID 438;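 active = inhibition above 20% together with a positive visual image hit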;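 also: compound added about 3h40 before a 20 min TNFalpha stimulation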;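 as to inhibition: signal is the nuclear over cytoplasmic p65 intensity ratio per well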); settings: HUVEC TNFa-induced p65 nuclear translocation; cell count: measured here: nuclei count (cytotoxicity indicator), at 2.08 µM; inhibition: at 2 µM, stronger effect = higher value, 0% TNFa-plus-vehicle, 100% no-TNFa wells
[2] = reduction of polyQ htt aggregates in cells – imaging, exon1htt(103Q)mCFP cells, high-content imaging, primary screen (AID 483;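 active = visual image review flags a hit and inhibition of aggregation exceeds 20%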;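 also: compound exposure lasted 3 days before fixation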;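 as to nuclei count: percent of the per-plate median nuclei count of sample wells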); settings: exon1htt(103Q)mCFP cell line, aggregate imaging, at 2 µM; inhibition of aggregation: stronger effect = higher value; nuclei count: measured here: cell count, toxicity
[3] = endothelial E-selectin expression blockers – imaging, HUVEC, immunofluorescence, MLSMR starter and 10KST1 sets, primary screen (AID 487;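 active = visually confirmed hit in the image check and inhibition above 20%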;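 as to inhibition: signal is fraction of cell area covered by stained E-selectin grains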;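 as to nuclei count: 100% = median nuclei count of all wells on the same plate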); settings: HUVEC TNFalpha-induced E-selectin immunofluorescence imaging, at 2 µM; inhibition: stronger effect = higher value; nuclei count: measured here: cell number, toxicity
[4] = Primary imaging screen for DUSP6 inhibitors that restore phospho-Erk in transfected HeLa cells, chemical complementation (AID 609;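 active = compounds giving at least 50% inhibition in the cell-based MKP-3 phosphatase rescue imaging test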;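 as to inhibition: phospho-Erk level distribution per well compared with pooled transfected vehicle control wells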); settings: HeLa MKP-3 transfected, phospho-Erk imaging KS statistic, at 10 µM, cells stimulated with TPA for 15 min
[5] = biological target: Dual specificity protein phosphatase 6 (Homo sapiens) (UniProt Q16828); test: as above; settings: HeLa MKP-3 transfected, phospho-Erk imaging KS statistic; at 10 µM; stronger effect = higher value; cells stimulated with TPA for 15 min
[6] = biological target: Voltage-gated potassium channel subunit beta-2 (Rattus norvegicus) (UniProt P62483); test: inhibitors of rat Kvbeta2 reductase activity – biochemical, NADPH fluorescence, primary screen (AID 622;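 active = fluorescence slope higher than the sample average by over 3 SD, cut at about -0.22 in these data, passing the limit was not always enough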;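 also: slope of raw intensity against log time taken from 70 to 1610 s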); settings: recombinant KvBeta, 4-cyanobenzaldehyde reduction, at 10 µM, stronger effect = higher value
[7] = biological target: Voltage-gated potassium channel subunit beta-2 (Rattus norvegicus) (UniProt P62483); test: enhancers of rat Kvbeta2 NADPH turnover – biochemical, NADPH fluorescence, primary screen (AID 623;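 active = NADPH fluorescence slope more negative than the mean of all samples by about 3 SD, 99.7% confidence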;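 also: fluorescence intensity change per second fitted from 20 to 320 s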); settings: Recombinant KvBeta, NADPH fluorescence decrease slope, 10 min; at 10 µM; stronger effect = lower value
[8] = biological target: Alpha-2C adrenergic receptor (Homo sapiens) (UniProt P18825); test: compounds altering alpha2C-coupled GIRK flux – cell-based, HEK293 alpha2C/GIRK1/2, thallium flux, primary screen (AID 624;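 active = fluorescence slope after compound addition differing from the mean of all screened samples at 99.7% confidence, in either direction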;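 also: slope of fluorescence ratio to pre-addition baseline per second over 15 to 24 s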); settings: thallium flux BTC fluorescence, at 10 µM, actives lie on both sides
[9] = inhibitors of larval lipid processing in zebrafish, primary screen, whole organism, PED6 fluorescence, gall bladder and intestine (AID 686;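 active = a full or partial loss of lipid-probe fluorescence in the fish gall bladder, intestine or both, judged by eye; inactive = no fluorescence loss, or compound toxic to the fish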;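 also: larvae 5 to 7 days old with five fish per well; signal comes from phospholipase A2 cleavage of quenched PED6 carried via bile; overnight exposure to compound and PED6 before scoring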); settings: Zebrafish larvae PED6 lipid processing, fluorescence scoring; screened at 20 µM (by protocol)
[10] = loss of swimming-algae plug formation – whole organism, Chlamydomonas reinhardtii, WT vs cilia-less mutant, absorbance, 96-well, primary screen (AID 463189); settings: Chlamydomonas reinhardtii gravitaxis, OD600 absorbance, 2 days; at 10 µM; stronger effect = higher value;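 also: 0% = wild type cc124 cells in DMSO and 100% = ciliumless bld1 mutant cells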
[11] = blockers of RIG-like receptor reporter activation – cell-based, Sendai virus stimulus, luciferase, 10K MLSCN set, TLR/RLR signaling modifier project, primary screen (AID 602276;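 active = inhibition at or above 50% at 10 µM; inactive = inhibition below 50%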;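 also: firefly luciferase from ISG56 promoter only with Renilla not read in this screen; 0% = Sendai virus plus DMSO and 100% = medium plus DMSO without virus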); settings: HEK293 RL24 IRF3 luciferase reporter, at 10 µM, stronger effect = higher value
[12] = TLR3 IRF3 reporter activation blockers – cell-based, poly I:C stimulus, luciferase, 10K MLSCN set, primary screen (AID 602277;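 active = inhibition of the reporter signal at or above 50%; inactive = inhibition below 50%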); settings: HEK293-TLR3 RL24 IRF3 luciferase reporter, at 10 µM, stronger effect = higher value
[13] = measured here: cell density z-score
[14] = measured here: nuclear c-Myc green intensity z-score
[15] = measured here: nuclear pErk red intensity z-score, stronger effect = higher value

Sequence of Voltage-gated potassium channel subunit beta-2 (Rattus norvegicus) (P62483 whole entry, looked up): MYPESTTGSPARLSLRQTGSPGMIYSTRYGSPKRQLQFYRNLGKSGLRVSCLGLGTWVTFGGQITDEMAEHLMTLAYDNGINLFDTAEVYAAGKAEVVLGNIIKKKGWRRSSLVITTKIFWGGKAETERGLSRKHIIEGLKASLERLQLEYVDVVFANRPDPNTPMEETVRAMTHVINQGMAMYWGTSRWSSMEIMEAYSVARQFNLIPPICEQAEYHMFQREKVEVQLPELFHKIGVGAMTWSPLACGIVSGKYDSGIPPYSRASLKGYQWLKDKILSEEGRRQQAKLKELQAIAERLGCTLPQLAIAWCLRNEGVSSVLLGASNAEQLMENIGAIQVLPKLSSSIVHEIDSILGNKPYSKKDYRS
Sequence of Dual specificity protein phosphatase 6 (Homo sapiens) (Q16828 whole entry, looked up): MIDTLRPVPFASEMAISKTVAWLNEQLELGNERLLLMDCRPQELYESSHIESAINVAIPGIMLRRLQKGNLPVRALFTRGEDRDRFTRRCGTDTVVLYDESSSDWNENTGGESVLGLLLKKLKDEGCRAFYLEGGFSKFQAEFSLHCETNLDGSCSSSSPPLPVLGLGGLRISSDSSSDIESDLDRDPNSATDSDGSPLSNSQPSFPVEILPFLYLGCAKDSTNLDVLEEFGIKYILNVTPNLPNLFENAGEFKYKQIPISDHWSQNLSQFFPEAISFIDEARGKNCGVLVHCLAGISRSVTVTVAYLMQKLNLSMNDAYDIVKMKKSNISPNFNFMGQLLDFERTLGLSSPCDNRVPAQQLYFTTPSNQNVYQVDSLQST
Sequence of Alpha-2C adrenergic receptor (Homo sapiens) (P18825 whole entry, looked up): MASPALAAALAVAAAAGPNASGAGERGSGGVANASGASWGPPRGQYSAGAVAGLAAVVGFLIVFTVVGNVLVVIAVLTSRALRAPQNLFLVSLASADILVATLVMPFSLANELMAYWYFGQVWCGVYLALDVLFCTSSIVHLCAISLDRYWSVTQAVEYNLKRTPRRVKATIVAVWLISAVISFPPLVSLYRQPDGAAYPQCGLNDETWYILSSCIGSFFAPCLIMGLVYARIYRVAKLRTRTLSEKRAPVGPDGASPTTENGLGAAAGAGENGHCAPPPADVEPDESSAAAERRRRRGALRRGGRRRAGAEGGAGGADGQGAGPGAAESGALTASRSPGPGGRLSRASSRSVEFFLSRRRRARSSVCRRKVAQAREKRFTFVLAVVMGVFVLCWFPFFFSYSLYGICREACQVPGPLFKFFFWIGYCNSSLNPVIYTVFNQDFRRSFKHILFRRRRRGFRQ

| SMILES | cell count [1] | inhibition [1] | inhibition of aggregation [2] | nuclei count [2] | inhibition [3] | nuclei count [3] | z-score [4, 13] | z-score [4, 14] | z-score [4, 15] | inhibition [5] | fluorescence slope [6] | NADPH fluorescence slope [7] | slope [8] | outcome [9] | inhibition [10] | inhibition [11] | inhibition [12] |
| --- | --- | --- | --- | --- | --- | --- | --- | --- | --- | --- | --- | --- | --- | --- | --- | --- | --- |
| C=CCOc1nc2c(c(=O)n(C)c(=O)n2C)n1Cc1c(Cl)cccc1Cl | 556 | -2.9% (inactive) | -47.7% (inactive) | 115% | 14% (inactive) | 113% | -0.686 | 2.36 | -0.556 | -4.7% (inactive) | -0.502 (inactive) | -0.000118 (inactive) | 0.00485 (inactive) | inactive | -9.21% (inactive) | 11.4% (inactive) | 16% (inactive) |
| C[C@@H]1C[C@H]2[C@@H]3CCC4=CC(=O)C=C[C@]4(C)[C@@]3(F)[C@@H](O)C[C@]2(C)[C@H]1C(=O)CO | 647 | -8.8% (inactive) | 0% (inactive) | 59.5% | -68% (inactive) | 134% | 1.14 | 0.339 | -1.14 | 31.1% (inactive) | -0.536 (inactive) | -9.8e-05 (inactive) | 0.00544 (inactive) | inactive | 4.88% (inactive) | -17.5% (inactive) | -9.26% (inactive) |
| CCCCNc1cc(C(=O)O)cc(S(N)(=O)=O)c1Oc1ccccc1 | 603 | -16.6% (inactive) | -13.4% (inactive) | 110% | -136% (inactive) | 140% | 0.424 | 0.482 | -0.678 | 15.3% (inactive) | -0.47 (inactive) | -6.3e-05 (inactive) | 0.00446 (inactive) | inactive | 7.78% (inactive) and -7.14% (inactive) | 13.2% (inactive) | 38.2% (inactive) |
| COc1cccc(N2CCN(c3ncnc4c3[nH]c3ccc(F)cc34)CC2C)c1 (stereo not given) | 342 | -7% (inactive) | 10.9% (inactive) | 92.8% | 11.4% (inactive) | 127% | 0.762 | 0.103 | -1.52 | -3.5% (inactive) | -0.393 (inactive) | -9.3e-05 (inactive) | 0.00384 (inactive) | inactive | 25.3% (inactive) | 2.95% (inactive) | 98.8% (active) |
| Cc1nn(C)cc1/C=N/O | 677 | -4.1% (inactive) | -2.1% (inactive) | 83.6% | -8.8% (inactive) | 140% | 0.232 | -1.13 | -0.23 | -1.12% (inactive) | -0.494 (inactive) | -0.000175 (inactive) | 0.00422 (inactive) | inactive | 7.83% (inactive) | 15.8% (inactive) | 19% (inactive) |
| CSC1=C(C#N)C(C)CC(=O)N1 (stereo not given) | 552 | -5.8% (inactive) | -2% (inactive) | 112% | 1.9% (inactive) | 108% | -0.957 | -0.437 | 0.604 | -5.89% (inactive) | -0.51 (inactive) | -6.2e-05 (inactive) | 0.00463 (inactive) | inactive | 19.4% (inactive) | 13.8% (inactive) | 12.5% (inactive) |
| COc1cc([C@@H]2c3cc4c(cc3[C@H](O)[C@H]3COC(=O)[C@H]23)OCO4)cc(OC)c1OC | 436 | 21.5% (active) | -118% (inactive) | 1.5% | -226% (inactive) | 86.2% | 0.542 | -0.666 | -0.822 | -6.41% (inactive) | -0.472 (inactive) | -0.000104 (inactive) | 0.00519 (inactive) | inactive | 0.865% (inactive) | 33.7% (inactive) | 81.6% (active) |
| C[C@@H]1C[C@H]2[C@@H]3CCC4=CC(=O)C=C[C@]4(C)[C@@]3(F)[C@@H](O)C[C@]2(C)[C@@]1(O)C(=O)COP(=O)(O)O | 525 | -10.3% (inactive) | -19.8% (inactive) | 49.4% | -15.3% (inactive) | 98.8% | 0.835 | 0.378 | -0.291 | 25.1% (inactive) | -0.516 (inactive) | -5.2e-05 (inactive) | 0.00437 (inactive) | inactive | 31.6% (inactive) | -1.94% (inactive) | 31.9% (inactive) |
| CCN1CCN(c2nc3c(C)cccn3c(=O)c2/C=C(\C#N)S(=O)(=O)c2ccccc2)CC1 | 501 | -1.7% (inactive) | -13.4% (inactive) | 108% | -71.1% (inactive) | 118% | 0.894 | -1.58 | 2.23 | 3.5% (inactive) | -0.517 (inactive) | -1.8e-05 (inactive) | 0.00181 (inactive) | inactive | 18.9% (inactive) | 9.29% (inactive) | 23.8% (inactive) |
| O=C(NCc1ccco1)c1cnn2c(C(F)(F)F)cc(-c3ccco3)nc12 | 480 | -4.4% (inactive) | -12.5% (inactive) | 95.1% | -34.8% (inactive) | 118% | -0.634 | 0.493 | -1.31 | 11.3% (inactive) | -0.421 (inactive) | -6.2e-05 (inactive) | 0.00539 (inactive) | inactive | -15.7% (inactive) | 16% (inactive) | 24.8% (inactive) |
